Results on four compounds are retold here after PubChem BioAssay AID651871 (Sanford-Burnham Center for Chemical Genomics, 2012).

The structures appear in SMILES notation. Values joined by “and” are separate entries in the source; they are usually repeats but may differ in a detail not shown here. Equal values may be shown once.

This assay has as its system H9c2. The assay is described as follows: protection of cardiomyocytes from stress damage, SAR follow-up, cell-based, panel, H9c2 and HL-1, ATP luminescence, set 2 (AID 651871).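 Also: cells exposed to stressor for 2 h before ATP readout; reference of the scale not given here.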 Particulars: H9c2/HL-1 cardiomyocytes, H2O2 oxidative stress; with H2O2, run 1, at 79 µM (top of the series).
Take `COc1ccc2nc(-c3cc(OC)c(OC)c(OC)c3)cc(C(=O)NCC(=O)Nc3ccc(C(C)=O)cc3)c2c1`: the activity (protection/inhibition) was 92.2% and 97.6%. In the case of `CCOC(=O)c1cccc(NC(=O)CNC(=O)c2cc(-c3cc(OC)c(OC)c(OC)c3)nc3ccccc23)c1`, the activity (protection/inhibition) came out at 77.6%. Next, `COc1cc(-c2cc(C(=O)Nc3cccc(C(=O)NCc4ccccc4)c3)c3ccccc3n2)cc(OC)c1OC`: 83.5%; `COc1ccc2c(c1OC)C(=O)N1c3ccccc3C(=O)N(Cc3cccc(Cl)c3Cl)C21` (centres undefined): 62.2% and 104% and 61.7%.
